The list is not random: actives were taken first. Their share in the collection is about 2.4%.
D2 ag-1: activates the human D2 dopamine receptor | P14416 | DiscoveRx PathHunter D2 beta-arrestin, luminescence, 90 min; 100% = 57 uM dopamine signal | activation, % (no concentration beside the values) | 360,000 compounds, 0.084% hits | AID 624465; in the data active means activation above about 40%; inconclusive means between about 15% and that limit
Target sequence (P14416 whole entry, looked up): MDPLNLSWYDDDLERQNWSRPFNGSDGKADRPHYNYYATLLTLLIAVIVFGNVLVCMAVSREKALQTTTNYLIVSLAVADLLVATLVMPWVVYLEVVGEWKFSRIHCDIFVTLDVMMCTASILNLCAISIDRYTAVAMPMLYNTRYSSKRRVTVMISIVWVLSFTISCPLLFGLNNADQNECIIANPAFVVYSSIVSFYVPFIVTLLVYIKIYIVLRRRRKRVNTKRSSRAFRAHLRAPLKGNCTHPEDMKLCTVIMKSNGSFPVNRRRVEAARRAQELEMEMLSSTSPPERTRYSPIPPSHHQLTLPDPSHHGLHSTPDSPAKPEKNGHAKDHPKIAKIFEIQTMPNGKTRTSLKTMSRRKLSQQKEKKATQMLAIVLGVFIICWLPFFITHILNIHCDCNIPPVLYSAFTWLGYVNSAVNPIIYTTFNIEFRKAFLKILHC
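DiscoveRx PathHunter D2 beta-arrestin cells (2,100/well) attached overnight, then compound-stimulated 90 min at 37 C in HBSS/10 mM HEPES/0.1% Tween-20 buffer; beta-galactosidase complementation read by luminescence after 1 h at ambient temperature. Dopamine 57 uM final (EC100) as control.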
D2 PAM-1: positively modulates the human D2 dopamine receptor allosterically; 340,000 compounds, 0.34% hits; HEK293 T-REx D2, calcium flux, EC20 dopamine potentiation; potentiation, % at 10 µM; P14416;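 active means potentiation over 3 SD above the plate norm, cut at about 30% in these data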
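Using a no-wash calcium dye in inducible, force-coupled HEK293 Trex cells expressing D2, we tracked fluorescence each second for 180 s after compound, then for 180 s after EC20 dopamine to detect augmented signalling.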
D2 PAM-2: positive allosteric modulators of human D2 dopamine receptor; P14416; DiscoveRx D2 beta-arrestin cells, luminescence, 90 min; 100% = 57 uM dopamine signal; potentiation, % (test concentration not listed); 360,000 compounds, 0.23% hits; in the data active means potentiation above about 50%; inconclusive means mostly about 30% to 49%
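PathHunter beta-arrestin assay in DiscoveRx D2 cells. Compounds were added with an EC20 of dopamine (50 nM final) for 90 min at 37 deg C. Luminescence was read 1 h after detection reagent, with 57 uM dopamine as the EC100 control.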
D2 antagonist: D2 dopamine receptor (human) antagonism; P14416; 340,000 compounds, 2% hits; HEK293 TREx D2 cells, calcium flux, dopamine EC80; inhibition, % at 10 µM; AID 485344; in the data active means inhibition above about 30%; inactive means below that, where a call was filed
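In this primary screen, negative modulation is detected by tracking calcium flux after an EC80 dopamine challenge in inducible HEK293 T-REx D2 cells preexposed to test compound for 180 s.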
D2 ag-2: D2 dopamine receptor (human) agonism. P14416. activation, % at 2 µM. 340,000 compounds, 0.53% hits. HEK293 T-REx D2 cells, calcium flux agonist mode;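 active means activation over 3 SD above normal in the single-dose calcium agonist read, cut at about 30% in these data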
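Agonism scored from kinetic calcium signal (1 read/sec, 180 s) following compound pin transfer, after a 10 s baseline. Cells: HEK293 Trex line expressing inducible D2 receptor coupled to calcium, dye-loaded after overnight culture at 30 C.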
A number is an active result; . = inactive; ? = inconclusive; / = no result given.

SMILES	D2 ag-1	D2 PAM-1	D2 PAM-2	D2 antagonist	D2 ag-2
COCCNc1oc(/C=C/c2ccc(F)cc2)nc1C#N	/	/	/	/	.
COc1ccc(OC)c(-c2cc(C(=O)NCc3ccc(Cl)cc3)no2)c1	.	.	.	62	.
CCc1ccccc1NC(=O)CN1CCN(CC(=O)Nc2cc(C)ccc2OC)CC1	.	.	.	.	.
COc1ccccc1N/C(N)=N/c1nc(C)cc(C)n1	.	.	.	.	.
CC1CCCN(c2nc3c(c(=O)[nH]c(=O)n3C)n2CCSc2nc3ccccc3o2)C1 (stereo unspecified)	.	.	.	.	.
O=C(NNc1nc2cc3c(cc2s1)OCO3)c1cccc(F)c1	.	.	.	40.0	.
CCOC(=O)CNC(=O)CSc1nnc(-c2ccco2)n1N	.	.	.	34	.
COC(=O)c1[nH]c2cccc(OC)c2c1NC(=O)CCN1CCC(C(N)=O)CC1	/	.	/	.	.
CC(NC(=O)CN(C)CC(=O)Nc1ccccc1Br)c1ccccc1 (stereo unspecified)	.	.	.	.	.
O=c1cc(-c2ccco2)nc(SCc2cccc(Cl)c2)[nH]1	.	.	54	.	.
COc1ccc(CC(=O)NCC2COc3ccccc3O2)cc1 (stereo unspecified)	.	.	.	.	.
O=C(NCc1cccc(F)c1)C1CCCN(C(=O)N2CCOc3ccccc32)C1 (stereo unspecified)	/	.	/	/	.
CC1CCCCN1C(=O)Cn1nnc(-c2cccnc2)n1 (stereo unspecified)	.	.	.	32	.
CC(C)c1ccccc1-n1cc[nH]c1=S	.	.	.	.	.
O=[N+]([O-])c1ccc(C=CC=Cc2ccccc2)cc1	.	/	.	/	/
O=C(Nc1ccc(F)cc1)C1=CC(=O)N2CCN=C2S1	/	.	/	.	.
CCCOc1ccc(C(=O)NC2CCSc3ccccc32)cc1 (stereo unspecified)	.	.	.	36.0	.
CN(C)CCCN(C(=O)c1ccc(C(=O)c2ccccc2)cc1)c1nc2cc3c(cc2s1)OCCO3	.	.	.	.	.
COc1ccc(C2C(C#N)=C(C)NC3=C2S(=O)(=O)c2ccccc23)cc1 (stereo unspecified)	.	31.6	.	.	.
CC(C)(C)c1ccc(C(=O)NC2CCN(Cc3ccccc3)CC2)cc1	.	.	.	54	.
CCOc1ccc(N(CC(=O)Nc2cc(C)cc(C)c2)S(C)(=O)=O)cc1	.	.	.	41	.
C=CCC1=C/C(=C\c2c(N)n3nc(CC(=O)N4CCCC4)sc3nc2=O)C=C(OC)C1=O	.	.	.	.	40
CCn1c(COc2ccccc2C)nnc1SCC(=O)NCc1ccccc1	.	.	.	.	.
Cc1cccc(NC(=O)CN(C)C(=O)c2ccc3ccccc3n2)c1C	.	.	.	30.1	.
COc1cc(/C=C2\SC(=S)N(NC(=O)c3ccc(O)cc3)C2=O)ccc1O	.	.	.	.	35.5
SMILES	D2 ag-1	D2 PAM-1	D2 PAM-2	D2 antagonist	D2 ag-2
CON(C)c1nc(Oc2ccc(=O)[nH]n2)nc(N(C)C)n1	.	45.4	.	.	.
N/C(COc1ncn(-c2ccccc2)n1)=N\S(=O)(=O)c1ccc(Cl)cc1Cl	.	32.3	.	.	.
Cc1cc(NS(=O)(=O)c2ccc(NC(=O)c3ccc([N+](=O)[O-])s3)cc2)nc(C)n1	.	/	60.2	/	/
COCCCN1C(=O)c2ccc(C(=O)NCc3ccccn3)cc2C1=O	.	32	.	.	.
Cc1cccc(CN2CCN(c3ccccn3)CC2)c1	46.1	/	91.5	/	/
CC(C)CCNC(=O)c1onc(CSc2nc3ccccc3[nH]2)c1C(=O)NCCC(C)C	.	.	.	.	.
CC(=O)Nc1ccc(S(=O)(=O)N2CCCN(S(=O)(=O)c3ccc(C)cc3)CC2)cc1	.	.	.	30.7	.
Nc1nnc(-c2ccccc2F)s1	.	.	.	44.9	.
COc1ccc(Cc2noc(CN(C)CCN3CCc4ccccc4C3)n2)cc1OC	.	.	.	.	.
O=C(O)c1cc(N/N=C/c2cccs2)ccc1Cl	/	.	/	.	.
CCC(=O)NC1=C(Cl)C(=O)C(NC(=O)CC)=C(Cl)C1=O	42	.	.	.	.
COc1cc(C(=O)ON=C2C3CC4CC(C3)CC2C4)cc(OC)c1OC	44.8	.	.	.	.
COc1ccccc1CNC(=O)CN1C(=O)COc2ccc(S(=O)(=O)N3CCCCC3)cc21	.	.	.	.	.
Oc1ccc(-c2nccc(-c3ccc(Cl)cc3)n2)cc1	.	.	.	.	.
CCn1cc(CN2CCC(C(=O)Nc3ccc(Oc4cccnc4)cc3)CC2)c(C)n1	.	.	.	.	.
CC(=O)N1CCCC1c1nc2ccccc2n1Cc1cccc(C)c1 (stereo unspecified)	/	.	/	/	.
COc1ccc(CNC(=O)c2cc(C3CC3)nc3c2cnn3C(C)C)cc1OC	.	.	.	.	.
Cc1ccc2[nH]c3c(c2c1)CCCC3=O	.	.	.	.	.
Cc1cccc(NS(=O)(=O)c2cc3c(cc2C)n(C)c(=O)c(=O)n3C)c1	.	.	.	.	36.2
CCOc1cc(/C=C2\SC(=S)N(C(C(=O)O)c3ccccc3)C2=O)ccc1O (stereo unspecified)	.	.	.	.	.
O=C(O)CCCn1cc(NC(=O)COc2ccc([N+](=O)[O-])cc2)cn1	.	31	.	.	.
Nc1cc(Cl)ccc1C(=O)OCC(=O)NC1CCCCCCC1	.	.	.	35	.
CCSc1ccc2cc(OC)ccc2[n+]1CC	.	.	.	.	.
NC(=S)N=Nc1c(O)cc(O)c2[nH]c(=O)ccc12	?	/	66	/	/
O=C(COC(=O)c1ccc(Br)c(S(=O)(=O)N2CCOCC2)c1)NC1CC1	.	/	.	/	/
Fc1ccc(N2CCN(c3nc4ccccc4c4nc(-c5cccnc5)nn34)CC2)cc1	/	.	/	/	.
Cc1cccc(C(=O)O/N=C(/c2ccccc2)c2ccncc2)c1	?	.	63.4	.	.
COc1cccc(OCc2cc(C(=O)N3CCN(C)C(c4ccccc4)C3)no2)c1 (stereo unspecified)	.	/	.	/	/
CN[C@H]1C[C@H]2c3cc(N4CCN(C)CC4)ccc3CCN2C(=O)[C@H]1[C@H](C)O	.	/	.	/	/
CCOC(=O)C1CCCN(C(=O)c2cc(Cl)ccc2Cl)C1 (stereo unspecified)	.	.	.	31	.
